Sampled rows, rich in hits. Any-hit rate of the full collection: about 11%.
PNC inhibitor – High Content Assay for Compounds that inhibit the Assembly of the Perinucleolar Compartment | PC3M PTB-GFP, PNC prevalence imaging, 16 h; active compounds read low | activity change (PNC), negative = inhibition, % at 10 µM | 140,000 tested, 3.1% active;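 active = readout at or below -70, meaning at least 70% loss of cells showing the perinucleolar compartment, a nuclear body marking cancer cells; inconclusive = readout between -30 and a set limit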;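 also: plate controls were DMSO wells for no effect and camptothecin positive control wells for full effect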
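PC3M cells stably expressing PTB-GFP, 750–1000 cells/well, treated 16 h at 37 °C with compound (23 nl of library stock), in duplicate. After paraformaldehyde fixation and Hoechst stain, imaged at 20x; PNC prevalence scored by image analysis.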
ALDH1A1 block – qHTS Assay for Inhibitors of Aldehyde Dehydrogenase 1 (ALDH1A1); Aldehyde dehydrogenase 1A1 (Homo sapiens), P00352; Potency, µM (highest dose often 75.3 µM), for inactives: at the top dose activity, negative = inhibition, actives largely listed as inhibitors; 220,000 tested, 7.3% active; Purified ALDH1A1, NADH fluorescence, propionaldehyde substrate;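 also: potency is read from the fitted curve at half-maximal effect; plate controls were no enzyme wells and a reference inhibitor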
HPGD inh – qHTS Assay for Inhibitors of HPGD (15-Hydroxyprostaglandin Dehydrogenase); Potency, µM, for inactives: top-dose activity change, negative = inhibition, hits mostly inhibitors; 150,000 tested, 4.3% active; 15-hydroxyprostaglandin dehydrogenase [NAD(+)] (Homo sapiens), P15428; purified HPGD, NADH fluorescence kinetic, PGE2 substrate; AID 894, 2007; also: potency is read from the fitted curve at half-maximal effect
Target sequence (P15428 whole entry, looked up): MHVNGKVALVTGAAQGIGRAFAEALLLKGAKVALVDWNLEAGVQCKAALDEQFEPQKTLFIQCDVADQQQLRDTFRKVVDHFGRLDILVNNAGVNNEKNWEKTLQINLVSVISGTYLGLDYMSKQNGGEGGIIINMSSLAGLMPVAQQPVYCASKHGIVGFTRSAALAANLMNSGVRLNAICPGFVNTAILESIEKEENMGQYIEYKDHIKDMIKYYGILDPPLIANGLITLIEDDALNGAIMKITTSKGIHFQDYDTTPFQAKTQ
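20 nM HPGD preincubated 15 min at room temperature with compound in 50 mM Tris-HCl pH 8, 0.01% Tween 20. Started with 1 mM NAD+ and 30 uM prostaglandin E2; NADH fluorescence (360/450 nm) read 5 times over 30-s intervals, last minus first.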
Active calls of the source: *; ? = inconclusive; / = not tested or not shown; [ ] = dose if it differs, or a comment. Unless noted, calls follow the shape of the dose curve; as a rule, active = well fitted inhibition curve with a large enough effect (not every such curve was filed as active); inconclusive = small, poorly fitted or top-dose-only effect, or another doubt; inactive = no such curve, though single readings can be large or run the other way. Unless noted, % is scaled to controls: 0 for no effect and ±100 for the full control effect.

SMILES	PNC inhibitor	ALDH1A1 block	HPGD inh
O=C(Nc1ccc(S(=O)(=O)NC2CCCC2)cc1)c1cnccn1	-5	?	7.9µM*
CC(C)Cc1nc(N2CCC(C(N)=O)CC2)c2nnn(Cc3ccccc3)c2n1	-7	1%	-10%
O=C(O)/C=C/c1ccc2c(-c3ccccc3)onc2c1	?	?	-30%
CCOC(=O)c1c(C)c(C(=O)N2CCCCCC2)c(C)n1C	13	0%	16µM*
COc1ccccc1N(CC(=O)Nc1cccnc1)S(=O)(=O)c1ccccc1	28	?	14µM*
O=C(CSc1nnc(Nc2ccccc2F)s1)c1cc2ccccc2o1	1	?	-14%
Cc1ccccc1S(=O)(=O)O[C@@H]1NS(=O)(=O)c2ccccc21	/	17%[13.5 µM]	1%
c1ccc(-c2nc(NCc3cccnc3)c3oc4ccccc4c3n2)cc1	30	?	-16%
c1ccc(CNc2ccnc(-c3cccnc3)n2)cc1	/	-16%	/
COc1ccc(/C=N/NC(=O)CNC(=O)C2COc3ccccc3O2)cc1OC (stereo not drawn)	-19	?	-23%
CCCn1nc(C(=O)Nc2cccc(C(=O)OC)c2)c2ccccc2c1=O	10	4.5µM*	-12%
CC(=O)c1c(C)nc2ccccn12	39	4%	-5%
O=C(O)C1CCCCC1C(=O)Nc1cccc(C(=O)N2CCCCC2)c1 (stereo not drawn)	8	3%	-22%
S=C(Nc1ccccc1)N1N=CCC1c1ccccc1 (stereo not drawn)	38	?	0%
